The inhibition is the drop in the measured response relative to a control, in per cent.

Out of some 640,000 compounds screened, about 9,300 (1.5%) were called active. For the sample, actives were picked, then their nearest neighbours and some compounds at random. A number with no mark means an inactive call. Cut-off read from the data, not from the text of the source: active = inhibition above about 32%; inactive = the rest.

The test in a line: TEAD-YAP interaction inhibition, primary screen, TEAD-YAP interaction inhibitor project, luminescence, HEK-TIYL cells (AID 1259422).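 Note: 0% = median of test compound wells and 100% = reference inhibitor wells.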 Particulars: TEAD-Gal4/YAP UAS-luciferase luminescence, at 9.12 µM, active compounds read high.
As to `CCCCCCCc1ccc(C(=O)Oc2ccc(Br)cc2)cc1`, the inhibition is 8.27%.

As to `COc1ccc(Cn2c(NCCO)nc3c2c(=O)n(C)c(=O)n3C)cc1`, the inhibition was 40.8% (active).

On to `CC(C)(C)NCCOc1ccccc1F`, for which the inhibition was 14.1%.

For the compound `c1cc(-c2cncc(N3CCOCC3)c2)nc(Nc2ccc3c(c2)OCO3)n1`, the inhibition was 36.5% (active).

In the case of `CC1CCN(C2=C(NC3CCCC3)C(=O)c3ccccc3C2=O)CC1`, the inhibition is 51.5% (active).

In the case of `Cc1cc(C)nc(/N=C(\N)Nc2cccc(C(F)(F)F)c2)n1`, the inhibition was 36.7% (active).

Consider `Cc1cnc(-c2c(C)noc2C)nc1Nc1ccc(N2CCOCC2)cc1`, for which the inhibition was -11.4%.

Regarding `COc1ccc(-n2ncc3c(N4CCCC(C)C4)ncnc32)cc1` (centres undefined), the inhibition is 94.8% (active).

For `COc1ccc(NS(=O)(=O)c2cc(NC(=O)CCCNC(N)=O)ccc2OC)cc1`, the inhibition was 5.83%.

Take `OCCCNc1ccc2ncc(-c3ccc(N4CCOCC4)cc3)n2n1`: the inhibition was 19.8%.

For `COC(=O)COc1ccc(NC(=O)COc2ccccc2)cc1`, the inhibition is 0.58%.

Turning to `CCOC(=O)C1CCCCN1Cc1cc(Br)ccc1O` (centres undefined), the inhibition is 7.45%.

As to `CCCN(CCC)S(=O)(=O)c1ccc2[nH]c(=O)ccc2c1`, the inhibition was -11.6%.

`Cc1ccc(-n2ncc3c(N4CCN(C)CC4)ncnc32)c(C)c1`: the inhibition was -7.59%.

For `CN(C)c1cc(-c2nnc(SCc3ccccn3)n2C)nc(N(C)C)n1`, the inhibition is 1.09%.

In the case of `O=C(O)c1cc(N2C(=O)/C(=C/c3ccc(O)cc3)SC2=S)ccc1O`, the inhibition is 1.88%.

Turning to `O=S(=O)(c1ccc(F)c(Cl)c1)N1CCC(Cn2cnc3ccccc32)CC1`, the inhibition is 7.12%.

In the case of `CNC(=O)C(=O)Nc1cc(OC)ccc1OC`, the inhibition was 10.2%.

As for `COc1ccc(-c2nc(NCc3ccccc3)c3ncn(Cc4ccc(C(F)(F)F)cc4)c3n2)cc1`, the inhibition is 5.78%.

For `C=CCn1c(C)cc(C2=NNC(=NCC)SC2)c1C`, the inhibition was 99.6% (active).

Consider `CC(=O)c1cccc(NC(=O)c2ncoc2-c2ccc(Cl)cc2)c1`, for which the inhibition was 2.52%.

In the case of `O=C(CN1C(=O)[C@H]2CCCN2C(=O)c2ccccc21)NCc1ccccc1F`, the inhibition was 2.44%.

Turning to `COc1ccc(C2/C(=C(\O)c3ccc(C)cc3)C(=O)C(=O)N2c2c(C)n(C)n(-c3ccccc3)c2=O)cc1` (centres undefined), the inhibition was -7.88%.

For the compound `O=C(N/N=C/c1ccc([N+](=O)[O-])o1)c1cccc(F)c1`, the inhibition was -23.7%.

As for `Cc1ccc(C2=Nc3ccccc3N=C(c3ccc(C(C)(C)C)cc3)C2)c(O)c1`, the inhibition was 38.6% (active).

For the compound `Fc1ccc(Nc2ncnc3c2cnn3-c2ccccc2)cc1`, the inhibition was -36.2%.

Regarding `CCOC(=O)C1=C(Cl)c2ccccc2NC1Cl` (centres undefined), the inhibition was 2.33%.

`CS(=O)(=O)c1ncc(Cl)c(C(=O)Nc2nc3ccc(F)cc3s2)n1`: the inhibition is -10.7%.

For the compound `c1ccc(CN2CCC(Nc3nc(-c4ccccc4)nc4c3ncn4C3CCCCC3)CC2)cc1`, the inhibition is 6.01%.

`CCOC(=O)N1CCN(c2cc(NCCO)c3c4c(onc24)-c2ccccc2C3=O)CC1`: the inhibition was 17.6%.

Turning to `O=C(Cc1ccsc1)N1CCC[C@@H]2CN(C/C=C/c3ccccc3)CC[C@H]21`, the inhibition is -4.71%.

As for `COc1ccc(NC(=O)C2Cc3ccccc3CN2S(=O)(=O)c2ccc(C)cc2)cc1` (centres undefined), the inhibition was 12.4%.

On to `Clc1ccccc1-c1noc(-c2ccc(-c3ccccc3)cc2)n1`, for which the inhibition was 6.4%.

In the case of `CC(=O)c1ccc(OC(=O)c2ccccc2Cl)cc1`, the inhibition is 7.46%.

As for `O=C(CC(O)(C(F)(F)F)C(F)(F)F)Nc1ccc(Cl)c(Cl)c1`, the inhibition is 58.9% (active).

As for `CC(C)(C)c1ccc(OCC(=O)Nc2cc([N+](=O)[O-])ccc2O)cc1`, the inhibition is 77.8% (active).

Regarding `COc1ccc(NC(=O)CCCc2nc(-c3ccc(OC)c(OC)c3)no2)cc1`, the inhibition is 1.43%.

As for `Cc1cc(NC(=O)c2cccn(OCc3ccc(F)cc3)c2=O)no1`, the inhibition is -2.96%.

Consider `CC(=O)c1ccc(N2Cc3ccccc3C2)cc1`, for which the inhibition is 38.4% (active).

Consider `CCOc1ccccc1OCC(=O)NN`, for which the inhibition is 58.7% (active).

Turning to `CCOc1ccc2c(=O)c(-c3ccc4c(c3)OCCCO4)c(C)oc2c1`, the inhibition is -7.66%.

Turning to `CC(C)n1cnc2c(NC3CCN(Cc4ccccc4)CC3)nc(NC3CCN(Cc4ccccc4)CC3)nc21`, the inhibition is 23.1%.

In the case of `Cc1nc(N2CCN(c3ccccn3)CC2)c2c(C)c(C(=O)Nc3ccccc3C(F)(F)F)sc2n1`, the inhibition is -2.56%.

Turning to `Cc1cc(NC(=O)COc2ccccc2Br)no1`, the inhibition was -74.2%.

Regarding `COc1cccc(N2C(=O)C3C4C=CC(C5CC45)C3C2=O)c1` (centres undefined), the inhibition was -3.66%.

`Cc1c(CN2CCCC(CNC(=O)c3ccc4c(c3)OCO4)C2)[nH]c2ccccc12` (centres undefined): the inhibition is 13.5%.

Regarding `COc1cc(NC(=O)c2sc3nc(C)nc(N4CCN(C)CC4)c3c2C)cc(OC)c1`, the inhibition is 4.26%.

Regarding `Cc1ccc(-c2cc(C(=O)Nc3ccc(Br)cc3Br)c3ccccc3n2)o1`, the inhibition is -7.27%.

Regarding `Cc1[nH]c2ccccc2c1CCNC(=O)/C(=C/c1ccccc1)NC(=O)c1cccc(Br)c1`, the inhibition is 2.37%.

For `COc1ccc(-c2nc3ncnc(NCCN4CCOCC4)c3[nH]2)cc1`, the inhibition was -0.6%.

Regarding `CCOCC(=O)NCc1ccc2c(c1)cc(C)n2C`, the inhibition was -6.23%.

Take `O=C(CCSc1ccccc1)Nc1cccc2ccc(-n3ccnc3)nc12`: the inhibition was -3.58%.

In the case of `CC(NC(=O)COC(=O)c1cccc(NS(C)(=O)=O)c1)C12CC3CC(CC(C3)C1)C2` (centres undefined), the inhibition is -4.62%.

As to `C=CCOC(=O)N1CCC(C(=O)NC(c2ccc(F)cc2)c2ccccn2)CC1` (centres undefined), the inhibition is 6.83%.

On to `CCOc1ccc(O)c(/C=N/NC(=O)CNc2ccc3ccccc3c2)c1`, for which the inhibition was -7.17%.

For the compound `COc1cc(OC)cc(C(=O)Nc2cc(C(=O)Nc3ccc(OC)c(OC)c3)ccc2N2CC3CC(C2)c2cccc(=O)n2C3)c1` (centres undefined), the inhibition is -0.12%.

For `Fc1cccc(Cn2nnc(-c3ccc4c(c3)OCO4)n2)c1`, the inhibition was -36.6%.

Regarding `O=C(NN1CC(C(=O)OCc2ccc([N+](=O)[O-])cc2)CC1=O)c1ccccc1` (centres undefined), the inhibition was 5.91%.

As for `COc1cc2nc(NCc3ccc4c(c3)OCO4)nc(N)c2cc1OC`, the inhibition is 8.22%.

For the compound `Cc1ccc(C(=O)C[n+]2cc(-c3ccccc3)n3c2CCCCC3)cc1`, the inhibition was 38.8% (active).

For `CCN1C(=O)S/C(=C/c2cc(C)n(-c3cccnc3)c2C)C1=O`, the inhibition is 50.4% (active).

In the case of `C(/C=C/c1ccccc1)=Nc1ccc(N2CCOCC2)cc1`, the inhibition is 18.8%.

For the compound `COCCNc1cc(-c2ccc(F)cc2)nc(C)n1`, the inhibition is -31.9%.

Turning to `Cc1cccc(N(CC(=O)Nc2ccc(-c3nc4ccc(C)cc4s3)cc2)S(C)(=O)=O)c1`, the inhibition was 8.01%.

On to `COc1cccc(-c2cnc3c(Nc4ccc(C(N)=O)cc4)nccn23)c1`, for which the inhibition is -21.2%.

Regarding `CNC(=O)COC(=O)c1c(Cl)cccc1Cl`, the inhibition was -0.51%.

Take `CCOc1ccccc1-n1c(=S)sc2c(=O)n(-c3ccccc3C)c(SCC#N)nc21`: the inhibition was -7.3%.

Take `COCCNc1c(-c2ccc(Cl)cc2)c(=O)c1=O`: the inhibition was -4.73%.

Consider `Cc1csc(NC(=O)CSc2nnc(-c3cccnc3)o2)n1`, for which the inhibition is -34.8%.

For the compound `O=C(CC(=O)N1CCc2ccccc21)C(=O)CC(=O)N1CCc2ccccc21`, the inhibition is 8.39%.

As for `CC(C(=O)N(C)c1ccccc1)N1C(=O)NC(c2ccccc2)(c2ccccc2)C1=O` (centres undefined), the inhibition is 6.96%.

Take `COc1ccc(-c2csc(=Nc3ccccc3)n2C)cc1`: the inhibition is -28.4%.

Turning to `CC(=O)c1ccc(OCC(=O)Nc2c(F)c(F)cc(F)c2F)cc1`, the inhibition was -0.14%.

On to `COc1ccc(NC(=O)c2sc3nc(-c4cccc([N+](=O)[O-])c4)cn3c2C)cc1`, for which the inhibition was 4.9%.

Turning to `Cc1c(C(=O)N2CCN(Cc3ccc4c(c3)OCO4)CC2)sc2ncn(CC(=O)Nc3cccc(C(F)(F)F)c3)c(=O)c12`, the inhibition was -1.1%.

As to `CC(=O)Oc1ccc(/C=C2\N=C(c3ccccc3F)OC2=O)cc1`, the inhibition was -4.17%.

Consider `Cc1ccc(-c2nc3cc(C(C)C)ccc3o2)cc1N`, for which the inhibition is 80.7% (active).

For the compound `O=C(NNS(=O)(=O)c1cccc([N+](=O)[O-])c1)C1CCCCC1`, the inhibition was -1.44%.

Regarding `COc1cc(OC)cc(C(=O)N/N=C(\C)CC(=O)Nc2ccccc2-c2ccccc2)c1`, the inhibition was 51.5% (active).

In the case of `CC(C(=O)O)c1ccc(NC(=O)OC(C)(C)C)cc1` (centres undefined), the inhibition is 32.1% (active).

Turning to `CCCn1c(-c2ccc(S(=O)(=O)N(C)C)cc2)csc1=Nc1ccccc1`, the inhibition is 35.3% (active).

For the compound `Cc1ccc(Nc2ncccc2C(=O)N2CCCC2)c(C)c1`, the inhibition was -3.43%.

On to `O=C(NCCc1ccccc1)C1CCC(Cn2c(SCc3ccc(Cl)cc3)nc3ccccc3c2=O)CC1` (centres undefined), for which the inhibition was 6.47%.

For the compound `NC(=O)c1ccc(-c2nc(NC3CC3)c3ncn(C4CCCCC4)c3n2)cc1`, the inhibition is 18%.

As to `CCS(=O)(=O)Nc1cccc(N2CCC(NCCn3nc(C)cc3C)CC2)c1`, the inhibition is 2.36%.

In the case of `CCOC(=O)c1cc(S(=O)(=O)NCc2ccc(Cl)cc2)cn1C`, the inhibition is 2.16%.

With `CCOc1ccc(NC(=O)c2ccc3c(=O)n(-c4ccc(F)cc4)c(=S)[nH]c3c2)cc1`, the inhibition is 4.1%.

Regarding `FC(F)(F)c1cccc(Nc2nccn3c(-c4ccc(N5CCOCC5)cc4)cnc23)c1`, the inhibition is 9.67%.

For the compound `O=C1c2ccc(Br)cc2C(=O)N1CNc1cccc(F)c1`, the inhibition was 2.19%.

Take `CCOc1ccc(C(=O)Nc2sc3c(c2C(N)=O)CC(C)CC3)cc1` (centres undefined): the inhibition was 2.83%.

`CCn1c(=O)c2ccccc2n2c(SCC(=O)N(C)C3CCCCC3)nnc12`: the inhibition is -7.16%.

As for `c1cncc(CNc2nccc(Nc3ccc(N4CCOCC4)cc3)n2)c1`, the inhibition is 1.72%.

On to `COc1cccc(OC)c1C(=O)Nc1ccc(C)cc1`, for which the inhibition was -5.7%.

Regarding `COc1ccc(/C(C)=N/Nc2nc3ccccc3[nH]2)cc1`, the inhibition was -5.09%.
